This is part of a sample that, as a whole, favours compounds with a hit. Of some 83,000 tested, about 20% had one in any assay.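 The test compound was applied at a single concentration to cells in 96-well plates for 48 hours, and percent growth was recorded.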 Unmarked numbers belong to inactive results. The source made the active and inactive calls. How the source made its calls: active means growth percent below 10; inactive means the rest.
System: CCRF-CEM leukemia
Test: NCI-60 one-dose screen, 48 h (100 = growth as untreated, 0 = no growth, -100 = all killed)
Details: 10 µM unless noted

| SMILES | growth |
| --- | --- |
| O=C(O)c1cn(C2CC2)c2cc(N3CCN(S(=O)(=O)c4ccc(Cl)c(Cl)c4)CC3)c(F)cc2c1=O | 16.9% |
| COc1ccc(/C=C/C(=O)c2ccc(B(O)O)cc2)cc1O | 82.6% |
| O=C(Nc1ccc(OCc2nnc(-c3ccc(Cl)cc3)o2)c(F)c1)Nc1ccc(Cl)c(Cl)c1 | 51.7% |
| COc1cc(/C=C2\C=C(c3ccc(F)cc3)N(Cc3ccccc3)C2=O)cc(OC)c1OC | 62% |
| Cc1cc(C)c(NC(=O)c2sc3nc4c(cc3c2N)CN(Cc2ccccc2)CC4)c(C)c1 | 16.6% |
| COc1cccc(-c2nc3sccn3c2-c2ccnc(NCCCNS(=O)(=O)c3ccccc3)n2)c1 | 30% |
| COc1cccc(/C=C2\SC(N3CCN(c4ccccn4)CC3)=NC2=O)c1 | 63.4% |
| CCOC(=O)C1=C(CSC(=S)N(C2CCCCC2)C2CCCCC2)N(C)C(=O)NC1c1ccccc1 (stereo not drawn) | 35.3% |
| CC(C)C[C@H](NC(=O)[C@@H](Cc1ccccc1)n1ccc(Nc2ccccc2)cc1=O)B(O)O | -5.5% (active) |
| COc1cccc(-c2nc3sccn3c2-c2ccnc(NCCCNS(=O)(=O)c3ccc(F)cc3)n2)c1 | 24.6% |
| Nc1c(C(=O)Nc2ccccc2)sc2nc3c(cc12)CCCCC3 | 2.92% (active) |
| CCNC(=O)CCCCC(=O)c1c(C)[nH]c(/C=C2\N=C(c3ccc[nH]3)C=C2OC)c1C | 42.2% |
| Cc1cc(Nc2nc(C(=O)Nc3ccccc3)nc3ccccc23)n[nH]1 | 38.1% |
| COc1ccc(/C=C2\C(=O)N(C(=O)c3csc(NC(C)=O)n3)N=C2C)cc1 | 99% |
| COc1ccc(-c2nc3sccn3c2-c2ccnc(NCCCNS(=O)(=O)c3ccc4ccccc4c3)n2)cc1 | 53.8% |
| CC[C@]1(O)C[C@@H]2CN(Cc3c([nH]c4ccccc34)[C@@](C(=O)OC)(c3cc4c(cc3OC)N(C)[C@H]3[C@@](O)(C(=O)OC)[C@H](OC(C)=O)[C@]5(CC)[C@@H]6C[C@@H]6CN6CC[C@]43[C@@H]65)C2)C1 | 1.15% (active) |
| CN=S(=O)(NC(=O)c1ccc(Cl)cc1Cl)c1ccc(Br)s1 (stereo not drawn) | 96.8% |

| SMILES | growth |
| --- | --- |
| Cc1ccc(S(=O)(=O)NCCCNc2nccc(-c3c(-c4ccccc4)nc4sccn34)n2)cc1 | 18.5% |
| COc1cc(OC)c(C(=O)/C=C/c2cccc(C#N)c2)c(OC)c1 | 2.65% (active) |
| COc1ccc(C2CC(c3cccs3)=NN2c2ccc(S(=O)(=O)NC(=O)Nc3ccc(C)cc3)cc2)cc1 (stereo not drawn) | 87.9% |
| O=S(=O)(NCCNc1nccc(-c2c(-c3ccccc3)nc3sccn23)n1)c1ccc(O)cc1 | 52.2% |
| CNC(=O)Cc1nc(-c2cccc(NS(=O)(=O)c3c(F)cccc3F)c2F)c(-c2ccnc(Nc3ccccc3)n2)s1 | 87.6% |
| O=c1[nH]c2ccccc2cc1-c1nnc(Cc2ccccc2)o1 | 19% |
| CCCCCCC[C@@H](O)CC(=O)N[C@H](CCCCN)C(=O)N[C@H](Cc1c[nH]c2ccccc12)C(=O)NC(CCCCN)C(=O)N[C@H](CC(C)C)C(=O)N[C@H](Cc1ccccc1)C(=O)N[C@H](CCCCN)C(=O)N[C@H](CCCCN)C(=O)N[C@H](CC(C)C)C(=O)N1CCCC1C(=O)N[C@H](CCCCN)C(=O)N[C@H](Cc1ccccc1)C(=O)N[C@H](CC(C)C)C(=O)N[C@H](Cc1c[nH]cn1)C(=O)N[C@H](CC(C)C)C(=O)N[C@H](C)C(=O)N[C@H](CCCCN)C(=O)N[C@H](CCCCN)C(=O)N[C@H](Cc1ccccc1)C(=O)O (stereo partly drawn) | -39.6% (active) |
| Oc1ccc(Cl)cc1-c1cc(-c2ccc(Cl)cc2)n[nH]1 | 36.7% |
| CN1C(=O)[C@H]2c3c1cccc3[C@@]13NC(=O)O[C@H]1[C@H](CCC3(C)C)C2(C)C | 94.5% |
| Cc1cccc(-n2c(C)nc3ccc(NC(=O)NCCCl)cc3c2=O)c1 | -43.7% (active) |
| COc1c(NC[C@H]2OC(O)[C@H](O)[C@@H](O)[C@@H]2O)c(=O)c1=O (stereo partly drawn) | 81.2% |
| COc1ccc(-c2nnc(COc3ccc(NS(=O)(=O)c4ccc(OC)cc4)cc3F)o2)cc1 | 43.1% |
| Nc1c(C(=O)Nc2ccccc2)sc2nc3c(cc12)CN(Cc1ccccc1)CC3 | 98.6% |
| COc1cc(OC)cc(-c2n[nH]nc2-c2ccc3c(c2)OCO3)c1 | 10.4% |
| Cc1ccc(Oc2nc3ccccc3cc2-c2nnc(Cn3c(COc4ccccc4)nc4ccccc43)o2)cc1 | 0.728% (active) |
| COc1cc(C(=O)/C=C/c2cc(C(=O)c3cc(OC)c(OC)c(OC)c3)ccc2OC)ccc1N | -10.7% (active) |

Source: PubChem BioAssay (NCI)
